High-throughput results: PubChem, several laboratories
Shown are actives, neighbours in structure and some others; about 4.4% of the full set was active somewhere.
tim23-1 inh = growth inhibitors of tim23-1 mutant yeast. actives 1.3% (n = 330,000). AID 463212. inhibition, % at 20 µM. S. cerevisiae tim23-1 growth, BacTiter-Glo luminescence, 24 h;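 active = growth inhibition of the mutant yeast at or above 50%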;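 note: temperature-sensitive mutant grown at 25 °C; plate controls were DMSO-treated mutant yeast for no effect and medium wells lacking yeast for full effect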
TIM10 inh = TIM10 yeast growth inhibition | S. cerevisiae TIM10 strain growth, BacTiter-Glo luminescence, 24 h | inhibition, % at 10 µM | actives 1.4% (n = 330,000);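 active = inhibition of 40% or more at the single tested concentration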;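 note: wild-type TIM10 isogenic control strain grown at permissive 25 °C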
tim10-1 inh = inhibits growth of tim10-1 mutant yeast. S. cerevisiae tim10-1 ts strain growth, BacTiter-Glo, 24 h. inhibition, % at 20 µM. actives 2.2% (n = 330,000);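 active = inhibition of at least 40%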;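 note: mutant grown at 25 °C; 0% = DMSO wells with yeast and 100% = wells holding no yeast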
SKKanGAS inh = SKKanGAS growth inhibition | S. pyogenes SKKanGAS, kanamycin growth, BacTiter-Glo, 6 h | inhibition, % at 7.5 µM | actives 1.3% (n = 300,000) | AID 1662;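 active = mean replicate score, as percent of positive control median, at least 50; inconclusive = mean below 50 but one replicate at or above 50; inactive = mean and every replicate below 50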;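 note: strain carries kanamycin resistance gene driven by streptokinase promoter and grows in 40 µg/ml kanamycin; loss of luminescence reflects streptokinase promoter inhibition or plain growth inhibition; 0% = median of DMSO wells and 100% = positive control at its reference dose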
PfHsp90 yeast 2 = reduces growth (ATP signal) of yeast expressing P. falciparum Hsp90; S. cerevisiae expressing PfHsp90, BacTiter-Glo ATP, 48 h; yeast lacking PDR1 and PDR3 efflux regulators; inhibition, % at 9.4 µM; actives 0.32% (n = 310,000);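 active = every replicate shows inhibition above about 80%, whatever the replicate mean, limit read from the data; inconclusive = mean inhibition reaches the set limit but some replicate falls short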;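 note: 0% = DMSO neutral controls and 100% = 20 µM radicicol positive controls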
tim10 confirm = TIM10 yeast growth inhibition, confirmed. shares compounds with TIM10 inh. S. cerevisiae tim10 strain growth, BacTiter-Glo luminescence, 24 h. inhibition, % at 10 µM. actives 63% (n = 4,600);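 active = inhibition of yeast growth at or above a set limit in either of two replicates at 10 µM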;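 note: this counterscreen used the strain with wild-type TIM10; 0% = yeast with DMSO and 100% = medium wells lacking yeast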
* = called active by the depositor; u = inconclusive; x = not tested or not shown.

SMILES | tim23-1 inh | TIM10 inh | tim10-1 inh | SKKanGAS inh | PfHsp90 yeast 2 | tim10 confirm
S=C(Nc1ccc(Oc2ccccc2)cc1)NC1CCCC1 | 42.0 | 16.1 | 38.3 | 4.0 | -28.1 | x
O=C(CCNC(=O)c1ccco1)Nc1ccccc1OC(F)F | -0.7 | 16.9 | -6.5 | -0.4 | 10.0 | x
CCOc1ccc(C2=NNC(c3cccnc3)=Nc3ccc(OC)cc32)cc1 | 10.8 | 51.4* | 14.1 | -5.4 | 3.1 | 31.2
O=C(NCc1ccccc1OC(F)(F)F)C1CCC(=O)N(CCc2ccccn2)C1 (stereo unspecified) | -1.3 | -5.9 | -5.2 | -1.0 | 7.4 | x
COc1cccc(CN(C)CCCn2ccc(NC(=O)OCc3ccccc3)nc2=O)c1 | x | x | x | x | -54.0 | x
Cc1cc(/C=N\NC(=O)CC(=O)NC2CCCCC2)c(C)n1-c1cccc(Cl)c1Cl | 26.5 | 8.4 | 10.3 | 8.5 | -21.7 | x
Cc1ccccc1NC(=O)N(O)C1(C#N)CCCCC1 | x | x | x | x | -16.9 | x
CCOC(=O)N1CCN(C(=O)c2ccc3c(c2)N=C(CC)c2cc(C)ccc2S3)CC1 | 30.2 | 40.4* | 20.5 | 9.1 | 9.7 | 6.2
CCCCCCn1cnc2c(oc3nc4c(cc32)CCCC4)c1=O | 10.9 | 43.2* | 8.5 | -14.9 | -0.3 | -2.2
Cc1cccc(CNC(=O)c2ccccc2NC(=O)C2=CSCCO2)c1 | 14.6 | 0.1 | 20.7 | -10.4 | -25.2 | x
COCCOC(=O)C1=C(C)NC(C)=C(C(=O)OC(C)C)C1c1cccc([N+](=O)[O-])c1 (stereo unspecified) | 38.8 | 12.8 | 22.5 | 0.2 | 2.5 | x
O=C(Nc1ccc(Oc2ccc(NC(=O)c3ccco3)c(NC(=O)c3ccco3)c2)cc1)c1ccco1 | 41.5 | 38.9 | 26.5 | 41.5 | x | x
Cc1ccc(Sc2cnn(-c3ccccc3)c(=O)c2Cl)cc1 | 44.5 | 51.7* | 39.5 | 9.1 | -10.9 | 45.9*
O=C(COc1cccc(NC(=O)c2ccccc2)c1)c1ccc(F)cc1 | 8.3 | 41.6* | -4.8 | -9.8 | -28.8 | 33.9*
CC(NC(=S)Nc1ccc(OC(F)F)c(Cl)c1)C(C)(C)C (stereo unspecified) | 30.2 | 50.5* | 38.0 | 26.8 | 13.3 | 37.6*
Cc1onc(-c2ccccc2Cl)c1C(=O)N1CCC(C)CC1 | 13.9 | -2.7 | 5.4 | -0.2 | -18.1 | x
CCOC(=O)c1c(C)[nH]c(C(=O)COC(=O)CNS(=O)(=O)c2ccc(C)cc2)c1C | 8.5 | 71.1* | 3.8 | x | -21.9 | 7.3
CC(C)(C)c1ccc(OCC(O)CN2CCOCC2)cc1 (stereo unspecified) | -3.6 | 48.3* | 3.7 | -5.6 | -15.9 | 8.5
Cc1ccc(NC(=S)NNC(=S)Nc2cccc(C(F)(F)F)c2)cc1 | 38.7 | 53.0* | 29.4 | 87.8* | -17.0 | 48.4*
O=C(Nc1ccc(C2CC2(Cl)Cl)cc1)c1ccccc1Br (stereo unspecified) | 42.0 | 41.2* | 32.3 | -0.8 | 9.4 | 19.1
CCC(C)(C(=O)NC1CCCC1)N(Cc1cccs1)C(=O)Cc1cccs1 (stereo unspecified) | 20.6 | 45.1* | 22.9 | 13.7 | 5.9 | 15.5
CSC1=NCCN1C(=O)Cc1ccc(F)cc1 | -13.4 | -1.7 | -8.2 | -1.7 | -6.2 | x
O=C(Nc1ccc2nc(-c3ccco3)[nH]c2c1)c1ccco1 | 41.3 | 53.6* | 17.5 | 3.1 | x | 36.9*
C/C(=N\NC(=S)Nc1ccccc1C)c1cc2ccccc2o1 | 32.8 | 41.9* | 25.0 | 12.6 | -28.1 | 21.6
COc1ccc(C2CC(c3cccs3)=NN2C(=O)CSc2nc(=O)n3ccc(C)cc3n2)cc1 (stereo unspecified) | 4.4 | -1.3 | 5.2 | 15.3 | -1.3 | x
SMILES | tim23-1 inh | TIM10 inh | tim10-1 inh | SKKanGAS inh | PfHsp90 yeast 2 | tim10 confirm
NC(=O)C1=CC2C3C=CC2(O)C(=O)OC3O1 (stereo unspecified) | x | x | x | x | -23.5 | x
O=C(N/N=C/c1cc([N+](=O)[O-])ccc1O)NC12CC3CC(CC(C3)C1)C2 | 34.5 | 43.2* | 34.6 | 6.8 | 13.2 | 30.9
C/C(=N\Nc1ccc(S(=O)(=O)N2CCCCC2)cn1)c1cccc(Br)c1 | 44.7 | 41.2* | 25.2 | x | 0.1 | 45.5*
Fc1cccc(-c2n[nH]c(=S)n2-c2ccccc2)c1 | 8.1 | -15.4 | -8.2 | 3.8 | 6.5 | x
O=C(Nc1c2c(nn1-c1ccc(F)cc1)CS(=O)(=O)C2)c1ccc2c(c1)OCO2 | -8.3 | 12.5 | -19.4 | 8.1 | 28.7 | x
O=C(NNc1ccc(F)cc1F)c1c(F)cccc1Cl | 14.6 | 29.2 | -9.1 | 4.8 | -5.6 | x
Clc1ccc(CN=C2Nc3ccccc3CS2)cc1 | 36.2 | 40.9* | 35.6 | 11.1 | 34.2 | 32.5*
COc1ccc(NC2CCCN(C(=O)CCOc3ccccc3)C2)cc1 (stereo unspecified) | 14.2 | 3.9 | 18.9 | 0.4 | 12.0 | x
O=C(Cc1ccc([N+](=O)[O-])cc1)N1CCCCCC1 | 10.4 | -3.4 | 1.1 | -2.2 | 10.1 | x
O=C(Nc1c(F)cccc1F)c1cnc(N2CCN(c3ccccn3)CC2)c2ccccc12 | 30.8 | 43.2* | 34.8 | 1.1 | -13.5 | 38.2*
CC(NC(=S)Nc1cccc(C(F)(F)F)c1)C(C)(C)C (stereo unspecified) | 33.9 | 44.7* | 36.5 | 10.2 | x | 25.8
Cc1ccc(C(=O)NC(=S)NCC(=O)c2ccccc2)cc1 | -3.5 | 4.1 | 10.6 | -4.6 | -8.4 | x
CCCN(CCC)CCCNC(=O)c1cc2cc3ccc(OC)cc3nc2o1 | 49.9 | 64.6* | 35.9 | 1.1 | -23.7 | -33.0
Cc1ccc(S(=O)(=O)c2ccc(C)cc2)cc1 | 24.1 | 6.4 | 5.6 | -1.2 | -11.8 | x
O=C(CCC1CCCCC1)Nc1ccc(C(=O)c2ccncc2)cc1 | 43.0 | 43.0* | 34.5 | -2.7 | -6.5 | 39.2*
O=C(C[C@H]1C/C=C\C[C@H](NC(=O)OCC2c3ccccc3-c3ccccc32)C(=O)O[C@H](c2ccccc2)CNC1=O)N[C@H](CO)Cc1ccccc1 | -7.4 | -9.3 | 26.5 | x | -4.7 | x
CN1CCN(S(=O)(=O)c2ccc(NC(=O)Nc3cccc(Cl)c3)cc2)CC1 | -2.0 | -3.7 | 8.9 | -9.8 | -10.2 | x
Cc1ncoc1C(=O)NC1CC(C)(C)Cc2c1cnn2-c1ccccc1 (stereo unspecified) | 9.0 | 9.0 | 16.4 | 0.3 | -2.0 | x
O=c1c2ccccc2ncn1CCCOc1ccccc1[N+](=O)[O-] | 11.7 | -4.6 | 4.5 | -10.1 | 13.1 | x
Cc1c(C(=O)O)oc2c1ccc1ccccc12 | 7.0 | -5.6 | 1.7 | -0.9 | -31.7 | x
O=C(c1cc(COc2cccc(C(F)(F)F)c2)on1)N1CCC(Oc2cccnc2)CC1 | 38.7 | 43.2* | 38.2 | -7.8 | 2.9 | 43.0*
CCCSc1ccc([C@@H]2[C@@H]3C(=O)N(C)C(=O)[C@@H]3[C@]3(C(=O)OC)CCCN23)cc1OC | 9.0 | 16.9 | 12.1 | x | 2.7 | x
FC(F)Oc1ccc(NC(=S)NC23CC4CC(CC(C4)C2)C3)cc1 | 44.1 | 52.3* | 17.4 | 24.5 | -2.3 | 34.8*
CC(Sc1nc(N)c2c3c(sc2n1)CSC(C)(C)C3)C(=O)Nc1ccccc1 (stereo unspecified) | 39.1 | 47.4* | 36.0 | 22.2 | 10.2 | -34.7
